FAS-TE inh: blocks the thioesterase domain of human fatty acid synthase. recombinant FAS-TE, OMFH fluorogenic substrate, fluorescence endpoint. inhibition, % at 15 µM. 0.67% of 360,000 active. AID 602261;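 active = compounds whose normalised, plate-corrected inhibition of enzyme fluorescence in the single-dose primary screen is 50% or more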
ATG4B inh: inhibitors of human ATG4B cysteine protease; ATG4B cleavage of LC3-PLA2, NBD-HPC fluorescence, 1 h; Q9Y4P1; inhibition, % at 8.33 µM; 0.51% of 340,000 active; AID 504462; in the data active = inhibition above about 40%
NadD inh: inhibitors of Staphylococcus aureus NadD; purified NadD enzyme, colorimetric absorbance read-out; 0.78% of 360,000 active; inhibition, % at 20 µM; in the data active = inhibition above about 26%
SUMO Mot1 rescue: blocks SUMOylation pathway, rescuing yeast Mot1-301 growth | S. cerevisiae Mot1-301 growth rescue, ATP luminescence, 38.5C; percent above DMSO median, 100 means doubled | growth rescue, % at 18.8 µM | 1% of 320,000 active | AID 2716;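 active = every valid replicate shows activation above 250% relative to neutral control wells; inactive = the rest, any valid replicate at or below 250%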
Calb FLC: C. albicans growth modulation with fluconazole | C. albicans CaCi-2 (fluconazole-resistant clinical isolate) + fluconazole, Alamar Blue growth, 48 h | growth inhibition, % (concentration not given with the values) | 0.57% of 300,000 active;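 active = growth inhibition above about 58% in most replicates, limit read from the data, passing the limit was not always enough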;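 note: all wells also contain fluconazole at 8 µg/ml as a sub-toxic cotreatment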
Yeast Mot1 SUMO: inhibits SUMO pathway, affecting Mot1-301 yeast growth. shares compounds with SUMO Mot1 rescue. S. cerevisiae Mot1-301 galactose growth, ATP luminescence, 24 h; -100 = growth of slx-deleted rescue strain. growth activity, percent, % at 42 µM. 2,300 tested, under 10 active. AID 493004;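 active = Signal drops as the depositor expects, and the fitted half-maximal dose is no more than ten times the top valid tested dose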;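 note: more negative values mean stronger growth rescue toward the control strain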
Of the large screens only hits and unclear results are named; the others gave an inactive call (follow-up assays come after a bar, where shown). Only some compounds are listed: those with a hit (about 3.1% of all), similar ones and a draw of the others.

CCN1C(=O)N(C)[C@@H](c2ccccc2)C(C(=O)OC)=C1C	SUMO Mot1 rescue 948.4 | Yeast Mot1 SUMO inactive
Cc1ccc(S(=O)(=O)N2CCN(C(=O)CSc3nc(N)cc(=O)[nH]3)CC2)c(C)c1	SUMO Mot1 rescue 482 | Yeast Mot1 SUMO inactive
CCN1CCN(CCCNC(=O)c2ccc(NC(=O)C3=C(C)OCCS3)cc2)CC1	none
COc1ccccc1NS(=O)(=O)c1ccc(OC)c(OC)c1	none
CCOc1ccc(C(=O)Cn2cnc3ccccc3c2=O)cc1	none
CCOC(=O)NC1(Nc2ccc(C)cc2)Oc2ccccc2O1	SUMO Mot1 rescue 445 | Yeast Mot1 SUMO inactive
CC[n+]1c(/C=C(\C)SC)sc2ccccc21	SUMO Mot1 rescue 540 | Yeast Mot1 SUMO inactive
Cc1ccc(C(C(=O)Nc2ccc3c(c2)OCO3)N(C)C(=O)/C=C\c2ccc3c(c2)OCO3)cc1 (configuration not stated)	SUMO Mot1 rescue 383 | Yeast Mot1 SUMO inactive
CCC(Sc1ncccc1Nc1ccccn1)C(=O)O (configuration not stated)	none
O=C(Cn1cnc2ccccc2c1=O)c1ccc(OC(F)F)cc1	SUMO Mot1 rescue 513 | Yeast Mot1 SUMO inactive
N=c1c2c(n(Cc3ccc(Br)cc3)c3c1CCC3)CCCC2	none
Cc1ccc(C(C[N+](=O)[O-])c2c(C)[nH]n(-c3ccccc3)c2=O)cc1 (configuration not stated)	SUMO Mot1 rescue 401.2 | Yeast Mot1 SUMO inactive
O=C(O)C1C2CCC(O2)C1C(=O)NCCC1=CCCCC1 (configuration not stated)	SUMO Mot1 rescue 364 | Yeast Mot1 SUMO inactive
Cc1nc(NC(=O)CSc2nc(N)cc(N)n2)sc1C	SUMO Mot1 rescue 660.7 | Yeast Mot1 SUMO inactive
COc1ccc(S(=O)(=O)N2CCCC2CNC(=O)C(=O)NCc2ccccn2)cc1 (configuration not stated)	SUMO Mot1 rescue 440 | Yeast Mot1 SUMO inactive
CCn1c(SCc2nc3scc(-c4ccccc4)c3c(=O)[nH]2)nnc1-c1cccs1	none
CCOc1cc(S(=O)(=O)NCc2ccc3c(c2)OCO3)c(C)cc1C	SUMO Mot1 rescue 700.5 | Yeast Mot1 SUMO inactive
O=C(CCN1C(=O)S/C(=C/c2ccccc2)C1=O)Nc1ccc(O)c(C(=O)O)c1	SUMO Mot1 rescue 435 | Yeast Mot1 SUMO inactive
CC(=O)Nc1cc2nn(-c3ccccc3)nc2cc1Cl	SUMO Mot1 rescue 553 | Yeast Mot1 SUMO inactive
COc1ccc(CCNC(=O)C/C(C)=N/NC(=O)COc2ccc(C)cc2Br)cc1OC	SUMO Mot1 rescue 904 | Yeast Mot1 SUMO inactive
O=C(CSc1nnnn1Cc1ccccc1)NC1CCCCC1	none
CC(=O)c1cccc(NC(=O)CNC(=O)c2sc3ccccc3c2Cl)c1	SUMO Mot1 rescue 664.4 | Yeast Mot1 SUMO inactive
COc1cccc(NC(=O)C(=O)NCCC2CCCCN2S(=O)(=O)c2cccs2)c1 (configuration not stated)	none
O=C1C=C(c2cc(C(F)(F)F)cc(C(F)(F)F)c2)C[C@@H](c2ccc(Cl)cc2)C1	none (no result: Calb FLC)
CCn1c(SCC(=O)Nc2ccc(OCc3ccccc3)cc2)nnc1-c1ccco1	SUMO Mot1 rescue 836.5 | Yeast Mot1 SUMO inactive
Cc1ccnc(NS(=O)(=O)c2ccc(NC(=O)c3cc(-c4ccccc4)nc4ccccc34)cc2)n1	none
O=C1CCCCCC[C@@H](O)[C@H](O)C[C@H](c2ccccc2)O1	none (no result: ATG4B inh, SUMO Mot1 rescue, Calb FLC)
Cc1nn(C)cc1S(=O)(=O)Nc1ncccn1	SUMO Mot1 rescue 598.1 | Yeast Mot1 SUMO inactive
Cc1nc(CSc2nnc3scc(-c4ccccc4)n23)cs1	SUMO Mot1 rescue active | Yeast Mot1 SUMO inactive
CCOC(=O)c1ccc(CNC(=O)C2CCCCC2C(=O)OCC(F)(F)F)o1 (configuration not stated)	SUMO Mot1 rescue active | Yeast Mot1 SUMO inactive
N#CC1=C(N)Nc2ncnn2C1c1ccc([N+](=O)[O-])cc1 (configuration not stated)	SUMO Mot1 rescue 599 | Yeast Mot1 SUMO inactive
Cc1cccc(NS(=O)(=O)c2ccc3[nH]c(=O)cc(C(=O)O)c3c2)c1	SUMO Mot1 rescue 544 | Yeast Mot1 SUMO inactive
O=C1CSC(c2ccc(F)c(F)c2)N1c1ccccc1F (configuration not stated)	SUMO Mot1 rescue 891 | Yeast Mot1 SUMO inactive
O=C1CSC(c2ccc(F)cc2)N1c1ccccc1F (configuration not stated)	none
COc1cccc(C(=O)C2CCCN(C(=O)CCC3=NNC(=O)CC3)C2)c1 (configuration not stated)	none
CCN(CC)C(=O)C1CCCN(C(=O)c2cc(COc3cccc(OC)c3)on2)C1 (configuration not stated)	none
COc1ccc(CNC(=O)CN(c2ccc(OC)cc2)S(=O)(=O)c2c(C)nn(C)c2C)cc1	none
COc1ccc([C@@H]2[C@@H]3C(=O)N(C(C)(C)C)C(=O)[C@@H]3[C@]3(Cc4ccccc4)C(=O)N(c4ccccc4)C(=O)N23)cc1	none
CC(=O)NC(c1cccs1)c1cc(F)c2cccnc2c1O (configuration not stated)	none (no result: Calb FLC)
CCc1nc2ccc(C(=O)NCCCN(C)C)cn2c1N(C)Cc1ccc(OC)cc1	none (no result: ATG4B inh, SUMO Mot1 rescue, Calb FLC)
CCCCOCCCNS(=O)(=O)Cc1ccccc1	SUMO Mot1 rescue 366.3 | Yeast Mot1 SUMO inactive
COc1ccc(CNC(=O)C2CC(C)=CCC2C(=O)O)cc1 (configuration not stated)	none
CC(C)C(CC(=O)NCc1ccco1)c1ccco1 (configuration not stated)	SUMO Mot1 rescue 646 | Yeast Mot1 SUMO inactive
COc1cc(C(=O)NCCOc2cc(C)cc(C)c2)cc(OC)c1OC	SUMO Mot1 rescue 631 | Yeast Mot1 SUMO inactive
O=C(Nc1ccc2c(c1)CCCN2C(=O)c1cccs1)c1ccccc1	none
Cc1nn(C)cc1S(=O)(=O)Nc1ccccc1Br	none (no result: Calb FLC)
COc1ccc(-c2nnc(SCC(C)C)o2)cc1	SUMO Mot1 rescue 584 | Yeast Mot1 SUMO inactive
CCOc1ccccc1C(=O)NCC(=O)Nc1ccc(-c2ccccc2)cc1	none
CCOc1ccc(-n2cc(C(=O)NCCOC)c3cc(OC)c(OC)cc3c2=O)cc1	SUMO Mot1 rescue 810 | Yeast Mot1 SUMO inactive
C[C@H]1O[C@H](C2CCCC2)CC2=C1C(=O)OC(C)(C)O2	none (no result: ATG4B inh, SUMO Mot1 rescue, Calb FLC)
O=C(CN1CCc2ccccc21)NCc1ccc2c(c1)OCO2	none
Cc1cc(NC(=O)c2ccc3c(c2)C(=O)N(C(C)(C)C)C3=O)no1	SUMO Mot1 rescue 447 | Yeast Mot1 SUMO inactive
COc1cc(OC)cc(C(=O)N[C@H](C(=O)Nc2nc3ccc(S(C)(=O)=O)cc3s2)C(C)C)c1	none

Screening results (PubChem BioAssay)
